Source: PubChem BioAssay AID2810 (NMMLSC, 2010)
Out of some 1,200 compounds screened, about 65 (5%) were called active. The sample holds actives, similar compounds and a random draw of the others, so the mix is not that of the screen.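 The calls were made as follows: active = at either tested dose, response and 90th-percentile vesicle-stain brightness of CD8 cells under set limits and under 9% cells vesicle-bound; inactive = the rest.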

Experiment: modulators of CD8 T cell-vesicle binding, confirmation, cherry-picked primary hits, two concentrations (AID 2810);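 also: lower values mean blocking of vesicle binding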;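 as to percent response (vesicle binding): ratio of mean FL2 vesicle stain of CD8+ cells to that row's control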
Conditions: 2C CD8+ T cell-vesicle binding, flow cytometry; for double positive events: CD8+/vesicle+ events
[1] = at 15.4 µM, stronger effect = lower value

| SMILES | double positive events (at 7.7 µM) | double positive events [1] | percent response (vesicle binding) [1] | percent response (vesicle binding) (response, at 7.7 µM) |
| --- | --- | --- | --- | --- |
| COc1cc(Cl)c(S(=O)(=O)n2cnc(C)c2)cc1Cl | 9.6% | 9.7% | 141% (inactive) | 151% |
| CCn1c(SCC(=O)NCC2CCCO2)nnc1-c1c[nH]c2ccccc12 (stereo not drawn) | 14.2% | 13.6% | 286% (inactive) | 430% |
| O=C(O)c1ccc(N2C(=O)CC(SC(=Nc3ccccc3)Nc3ccccc3)C2=O)cc1 (stereo not drawn) | 19.3% | 18.5% | 276% (inactive) | 663% |
| COc1ccc(C(=O)CSc2nnc(CNC(=O)c3ccc(OC)c(OC)c3)n2C)cc1 | 7.6% | 15.6% | 136% (inactive) | 300% |
| O=C(NC(=S)NCc1ccco1)c1ccc(Br)cc1 | 18.8% | 5.9% | 52.9% (active) | 186% |
| COc1cccc(NC(=O)Nc2ccc3nc(C)c(C)nc3c2)c1 | 9.8% | 8.7% | 103% (inactive) | 154% |
| COc1ccc([C@H]2CC(=O)C=C(c3c(C)cc(C)cc3C)C2)cc1 | 12.5% | 5.7% | 49.9% (active) | 132% |
| COc1ccc(C(=O)OCC(=O)NC(=O)NC2CCCC2)c(O)c1 | 13.7% | 9.4% | 148% (inactive) | 254% |
| O=C(Nn1cnc2ccccc2c1=O)C1CCCCC1 | 29.6% | 14.2% | 212% (inactive) | 255% |
| Cc1cc(C)nc(SCCn2c(N3CC(C)OC(C)C3)nc3c2c(=O)n(C)c(=O)n3C)n1 (stereo not drawn) | 12.7% | 28.3% | 226% (inactive) | 172% |
| CCc1c(O)cc2n(c1=O)-c1ccccc1C2(C)C | 9.3% | 17.9% | 444% (inactive) | 485% |
| Cc1ccc(NC(=O)C2c3ccccc3Oc3ccccc32)c(C)c1 | 12.5% | 28.2% | 175% (inactive) | 230% |
| COc1ccc(C2(O)CCN(CCCCOc3ccccc3)CC2)cc1 | 12.9% | 31.8% | 292% (inactive) | 174% |
| CCCN1CCN(CCCNC(=O)c2cc3c(s2)-c2ccccc2OC3)CC1 | 22.7% | 9.3% | 171% (inactive) | 229% |
| CCCCN(C(=O)COC(=O)c1ccc(C=O)cc1)c1c(N)n(CCC)c(=O)[nH]c1=O | 9.2% | 13.1% | 406% (inactive) | 335% |
| Cc1cccc(C(=O)OCC(=O)Nc2c(C)n(C)n(-c3ccccc3)c2=O)c1 | 11% | 26.9% | 392% (inactive) | 320% |
| COc1ccc([C@H]2CC(=O)C=C(/C=C/c3ccccc3)C2)cc1 | 19.1% | 3.3% | 36.9% (active) | 286% |
